# A number with no mark means an inactive call.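 Rule for the calls: active = AUC reduced over 20% with Padj below 0.05 in at least 2 of 3 replicates; inactive = otherwise.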
# Key:
# Assay in all cases: growth AUC relative to DMSO control (median of replicates) (fraction); higher = more growth (less inhibition), active = hit call of the paper
# Settings in all cases: 20 µM; 24 h
# [1] = tested on: Akkermansia muciniphila
# Outline: (§1)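 Area under the growth curve was normalised to the plate median of solvent-only wells, or to row and column medians on the industrial chemical plate. Growth curves came from anaerobic gut bacterial monocultures in mGAM at 37 °C, seeded at OD600 0.05 with 20 µM compound (1% DMSO), and read at OD600 hourly for 24 h with the minimum OD set to 0. The value is the median of three biological replicates grown on separate days.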
# [2] = tested on: Bacteroides caccae
# Outline: as §1
# [3] = tested on: Bacteroides clarus
# Outline: as §1
# [4] = tested on: Bacteroides dorei
# Outline: as §1
# [5] = tested on: Bacteroides stercoris
# Outline: as §1
# [6] = tested on: Bacteroides thetaiotaomicron
# Outline: as §1
# [7] = tested on: Bacteroides uniformis
# Outline: as §1
# [8] = tested on: Bifidobacterium longum subsp. longum
# Outline: as §1
# [9] = tested on: Clostridium difficile
# Outline: as §1
# [10] = tested on: Collinsella aerofaciens
# Outline: as §1
# [11] = tested on: Coprococcus comes
# Outline: as §1
# [12] = tested on: Escherichia coli ED1a
# Outline: as §1
# [13] = tested on: Escherichia coli IAI1
# Outline: as §1
# [14] = tested on: Eubacterium rectale
# Outline: as §1
# [15] = tested on: Fusobacterium nucleatum subsp. animalis
# Outline: as §1
# [16] = tested on: Lactobacillus gasseri
# Outline: as §1
# [17] = tested on: Lactobacillus paracasei
# Outline: as §1
# [18] = tested on: Odoribacter splanchnicus
# Outline: as §1
# [19] = tested on: Parabacteroides distasonis
# Outline: as §1
# [20] = tested on: Parabacteroides merdae
# Outline: as §1
SMILES,growth AUC [1],growth AUC [2],growth AUC [3],growth AUC [4],growth AUC [5],growth AUC [6],growth AUC [7],growth AUC [8],growth AUC [9],growth AUC [10],growth AUC [11],growth AUC [12],growth AUC [13],growth AUC [14],growth AUC [15],growth AUC [16],growth AUC [17],growth AUC [18],growth AUC [19],growth AUC [20]
COC(=O)CC(NC(=O)[C@@H](NC(=O)OC(C)C)C(C)C)c1ccc(Cl)cc1 (stereo not given in full),1.08,0.934,0.991,1.02,1.34,0.981,0.934,1.01,1.01,0.963,0.954,1.02,0.986,0.993,1.11,1.01,0.992,0.87,0.954,1.01
CCN(CC)C(=O)c1cccc(C)c1,1.03,0.985,1.03,1.05,1.05,0.975,0.998,1.02,0.982,0.952,0.974,1,1.01,1.06,1.04,0.966,0.977,1.13,1.01,1.04
c1ccc2c(c1)ccc1ccccc12,1.02,0.983,1.01,0.996,0.999,1.01,1,1.01,1,1.02,0.965,1.01,1.01,1.01,0.985,0.994,0.999,1.01,1.04,1.01
COc1c(Cl)ccc(Cl)c1C(=O)O,0.878,0.997,0.975,1.01,0.961,1,0.947,0.926,1.01,1.04,1.01,0.99,0.986,0.912,0.914,1.26,0.919,0.978,1,1
COc1cc(OC)nc(NC(=O)NS(=O)(=O)Nc2ccccc2C(=O)C2CC2)n1,0.985,0.988,0.943,0.963,0.983,0.961,0.915,0.961,1.01,0.997,0.952,1,0.978,0.807,0.97,1.07,1.01,0.963,0.964,0.913
CC(C)(c1ccc(O)cc1)c1ccc(O)cc1,1.01,1.07,1.04,1.01,1.14,1.02,1.06,1.06,1.08,1.03,1.01,0.994,0.989,1.04,1.1,1,1.04,1.07,1.38,1.07
COCCN(C(=O)CO)c1c(C)cccc1C(=O)O,1.23,0.963,1,0.964,1.03,1.01,0.961,1.06,0.94,0.936,0.972,0.976,0.956,1.09,0.968,0.811,0.996,1,0.904,0.986
FC(F)(F)C(=NOCC1OCCO1)c1ccc(Cl)cc1,1.16,0.948,1.05,0.969,1.34,0.991,0.941,0.988,0.904,0.976,1.02,1.01,1.04,1.06,1.08,1.01,1.07,1.04,1,1.03
CC(C)OC(=O)c1cc(C(=O)OC(C)C)cc([N+](=O)[O-])c1,0.939,0.977,0.987,0.974,0.933,0.933,0.924,0.932,0.992,0.947,0.97,0.998,0.988,0.972,0.98,0.968,0.964,1.06,0.963,0.921
CCC(C)c1cc([N+](=O)[O-])cc([N+](=O)[O-])c1OC(=O)OC(C)C (stereo not given),1.05,0.909,0.81,0.892,0.294 (active),0.875,0.881,0.959,0.945,0.915,0.867,0.911,0.929,1.02,0.611 (active),0.859,0.951,1.09,0.979,0.929
CCc1nc2ncnn2c(N)c1CCCCCC(=O)O.Cl,1.06,1.03,1.07,1.03,1.14,0.988,1.02,0.963,1.01,0.996,1.03,1.02,1.04,1.11,1.14,1.08,0.977,1.04,0.99,1.06
CN(C)c1ccc(N=NS(=O)(=O)[O-])cc1.[Na+],1.03,1.02,1.01,0.957,1.06,0.955,0.98,0.978,1.03,1.02,1.03,1.02,1.03,0.973,1.01,0.967,1.02,1.03,1.04,0.996
O=C(O)C1(C(=O)Nc2ccc(Cl)cc2Cl)CC1,1.06,1.06,0.956,1.05,1.1,1.03,1.04,0.998,1.01,1.01,1.01,1.02,1.02,0.98,1.03,0.955,0.999,0.994,0.909,1.01
O=C=NC1CCC(CC2CCC(N=C=O)CC2)CC1 (stereo not given),1.05,0.986,1.03,0.939,1.03,0.995,0.996,1.05,1.01,1.02,1.08,1.02,1.03,0.973,1.05,0.921,1.12,1.06,1,1.02
CP(=O)(O)CCC(=O)O,0.928,0.975,0.956,1.01,1.01,1.03,0.967,1.03,1.04,1,0.993,0.973,0.999,0.804,0.999,1.14,0.999,1.04,0.974,0.993
